From PubChem BioAssay
The list is not random: actives were taken first. Their share in the collection is about 2.5%.
AF4-AF9 inh: MLL-AF4/AF9 protein interaction inhibition; AlphaScreen, biotin-AF4 peptide binding to FLAG-AF9; 350,000 compounds, 0.47% hits; inhibition, % at 10 µM; P42568;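 active = every replicate reaching a set inhibition limit, whatever the replicate mean, cut at about 25% in these data; inconclusive = mean inhibition reaches that limit but some replicates miss it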;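 also: 0% = plate neutral control median and 100% = total signal loss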
Casp6 inh: blocks human caspase-6 cleavage activity; purified caspase-6, Z-VEID-R110 cleavage fluorescence; inhibition, % at 12.5 µM; 350,000 compounds, 0.53% hits;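 active = mean inhibition across replicates at least about 35%, with every replicate also reaching that limit, limit read from the data; inconclusive = only one of the two criteria met; inactive = neither criterion met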;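 also: 0% = median of neutral control wells and 100% = no fluorescence left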
NSD2 inh: inhibitors of human histone methyltransferase NSD2; O96028; 310,000 compounds, 0.54% hits; inhibition, % at 12.5 µM; NSD2 peptide methylation, AlphaScreen, 120 min; in the data active = inhibition above about 50%
rRNA inh HTS: inhibitors of bacterial rRNA selective over humanized ribosomes. E. coli WT GFP vs humanized-ribosome RFP mutants, fluorescence, 24 h; stronger effect = lower value; DMSO median 0, no signal -100. AID 720706. GFP signal change (wild-type ribosome), % (no concentration beside the values). 350,000 compounds, 1.6% hits;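 active = significant combined selectivity score with lowered wild-type GFP, culture density cut under 30%, mutant RFP and density less affected; inactive = any of these conditions unmet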
RAD52 inh: inhibitors of human RAD52 DNA annealing; P43351; recombinant RAD52 DNA annealing, FRET fluorescence; inhibition, % at 18.7 µM; 360,000 compounds, 0.46% hits;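 active = every replicate showing at least 50% inhibition; inconclusive = mean inhibition at least 50% but not in every replicate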
The depositor's hits bear a star; ? = inconclusive; nt = no result shown.

SMILES | AF4-AF9 inh | Casp6 inh | NSD2 inh | rRNA inh HTS | RAD52 inh
O=C1CSC(c2ccccc2)N1c1cccc(Cl)c1 (centres undefined) | -2 | -1 | nt | nt | 6
COc1ccc(NC(=O)Nc2ccc3c(c2)[C@@H]2C[C@H](CC(=O)NCCc4ccccc4)O[C@@H](CO)[C@@H]2O3)cc1 | -5 | 4 | nt | -2 | 10
O=C(CCN1C(=O)/C(=C/c2ccc(Cl)cc2)SC1=S)Nc1cccc(C(=O)O)c1 | -6 | 8 | -4 | 8 | -3
Cc1[nH]c(=O)c(C(=O)/C=C/c2ccccc2F)c2c1CCCC2 | -4 | 1 | 19 | -18* | -14
CC(=O)c1sc(C(=O)O)c(-c2ccco2)c1-c1ccco1 | -2 | 64* | 37 | -4 | -2
Clc1ccc(-n2cc(-c3ccc(Br)cc3)[n+]3c2CCCCC3)cc1 | 2 | -1 | 0 | -46* | 7
O=C(O)c1cccc(S(=O)(=O)N(Cc2ccccc2)c2ccc(Cl)cc2)c1 | -2 | 26 | 3 | -44* | -14
COc1ccc(-c2ccc(C3[C@@H]4CN(Cc5cccc(OC)c5)C[C@H]3N4)cc2)cc1 (some centres undefined) | 10 | 0 | nt | -56 | 67*
CN1C(=O)c2cc(NC(=O)C3CCOCC3)ccc2OC[C@@H]2O[C@H](CC(=O)NC3CCCC3)CC[C@H]21 | 0 | 0 | nt | 6 | -1
CCOc1cc(/C=C(/NC(C)=O)C(=O)O)cc(Cl)c1OCc1cccc(Br)c1 | -17 | 39* | 12 | -7 | -13
O=C1CNC[C@H]2[C@@H](c3ccc(C#CC4CCCC4)cc3)[C@H](CO)N12 | 1 | 4 | nt | 6 | 9
O=C(Nc1ccccc1F)N1CC(=O)N2[C@H](CO)[C@H](c3ccc(-c4ccc(F)cc4)cc3)[C@@H]2C1 | nt | nt | nt | -5 | nt
O=C(Nc1ccc(OCc2ccccc2)cc1)Nc1ccccc1C(=O)NCCCN1CCOCC1 | -4 | -3 | 2 | -22* | -12
COCC(=O)Nc1ccc2c(c1)C(=O)N(C)C[C@H](OC)[C@H](C)CN(CC1CCCCC1)[C@H](C)CO2 | 3 | -8 | nt | -1 | -2
CCCCC1(c2ccc(F)cc2)NC(=O)N(CC(=O)N2CCN(C(=O)c3ccco3)CC2)C1=O (centres undefined) | 0 | 46* | -3 | 10 | -17
C[C@@H]1CCCCO[C@H](CN(C)C(=O)Nc2ccccc2)[C@@H](C)CN([C@H](C)CO)C(=O)c2cc(NS(=O)(=O)c3ccccc3)ccc2O1 | 0 | 0 | nt | 2 | -26
Cc1oc(-c2cccs2)nc1CN1CCN(CCC(C)C)C(CCO)C1 (centres undefined) | -3 | -1 | -1 | 15 | -17
COc1ccccc1Oc1ccc(S(=O)(=O)N2CCCCC2C)cc1 (centres undefined) | 1 | nt | -6 | -9 | -14
O=C1OC(c2ccc3ccccc3c2O)(c2ccc3ccccc3c2O)c2ccccc21 | 10 | 0 | -1 | -41* | -8
Cc1noc(C)c1NC(=O)N(C)C[C@H]1OCCCC[C@@H](C)Oc2ccc(NC(=O)Nc3ccc4c(c3)OCO4)cc2C(=O)N([C@H](C)CO)C[C@@H]1C | -1 | -3 | nt | 4 | 7
Cc1[nH]nc2c1C(c1ccc(Br)cc1)N(Cc1ccccc1)C2=O (centres undefined) | nt | 1 | 1 | -25* | -6
COc1cc2c(cc1OC)/C(=C/C(=O)c1ccc(F)cc1)NCC2 | 10 | 44* | 11 | -1 | 8
Cc1noc(C)c1S(=O)(=O)N(C)C[C@H]1Oc2ccc(N(C)C)cc2CC(=O)N([C@H](C)CO)C[C@H]1C | nt | nt | nt | -1 | -5
COc1c(F)c(F)c(C(=O)Nc2ccc3oc(-c4ccncc4)nc3c2)c(F)c1F | nt | nt | -2 | nt | nt
COC(=O)[C@H]1[C@@H]2COc3ccccc3[C@H]2N[C@H]1C(=O)OC | -3 | 3 | nt | nt | 12
SMILES | AF4-AF9 inh | Casp6 inh | NSD2 inh | rRNA inh HTS | RAD52 inh
O=C(O)CCCN1C(=O)/C(=C\c2ccccc2OCc2ccccc2)SC1=S | 1 | 20 | nt | -38 | -19
Fc1ccccc1C1c2[nH]c3ccccc3c2CCN1Cc1cccn1-c1ncccn1 (centres undefined) | 27* | -3 | 1 | -1 | -17
OCCCc1cn(-c2ccccc2)c2ccccc12 | 3 | 3 | 3 | -39* | 0
CN(C)CCNCCCNc1c2ccccc2nc2cccc([N+](=O)[O-])c12 | 17 | -147 | 23 | 5 | 81*
CC1=CC(C)(C)N(C(=O)c2ccccc2)c2ccc(C)cc21 | nt | nt | -2 | nt | nt
CC(C)=C(C)c1cc2nc(NCCCN(C)C)n(C)c(=O)c2s1 | 5 | -2 | 6 | 1 | 8
C[C@H]1CN([C@@H](C)CO)C(=O)c2c(c3ccccc3n2C)-c2ccccc2CO[C@H]1CN(C)S(=O)(=O)c1ccccc1F | nt | nt | nt | 1 | nt
COc1ccc(CN(C)C[C@@H]2Oc3ccc(NS(=O)(=O)c4ccc(C)cc4)cc3C(=O)N([C@H](C)CO)C[C@@H]2C)cc1 | -7 | 0 | nt | 8 | 16
Cc1ccc2c(c1)C(=O)C(=O)N2CCOc1ccccc1 | -21 | nt | 17 | -23* | -11
CCn1c(SCC(=O)OCc2ccccc2)nnc1-c1ccco1 | -10 | 57* | -1 | 3 | -19
Cc1cccc(N2C(=O)C(O)=C(C(=O)c3cccs3)C2c2ccc(Cl)cc2)n1 (centres undefined) | -10 | 4 | 2 | -34* | -14
O=C(c1ccccc1)N1CC2(C1)[C@@H](c1ccccc1)[C@H](CO)N2CC1CC1 | -1 | -2 | nt | -2 | -27
CO[C@H]1CN(C)C(=O)c2cc(C#N)ccc2OC[C@H]2O[C@H](CC[C@H]2OC)CCN(C)C(=O)[C@@H]1C | -1 | -1 | nt | 0 | -1
CC(C)(C)C1CCC(C(=O)Nc2ccc(N3CCOCC3)cc2N2CCOCC2)CC1 (centres undefined) | 11 | 1 | 7 | -20* | -5
COc1cccc(/C=N/NC(=O)c2c(-c3ccccc3)noc2C)c1OC | 2 | 5 | 0 | -20* | -13
COc1ccc(NC(=O)CCc2nnc3ccc(N4CCC(C)CC4)nn23)cc1 | -5 | 2 | -4 | -3 | -12
CN(C)CC#Cc1ccc([C@@H]2[C@@H](CO)N3CCCCN(C(=O)Nc4cc(F)ccc4F)C[C@H]23)cc1 | 5 | -1 | nt | 4 | 22
COC(=O)[C@H](Cc1ccccc1)NC(=O)N1CCN(c2ccc(F)cc2)CC1 | nt | 3 | 1 | -20* | -1
